HT1080 IDH1KD tx: toxicity to HT-1080 IDH1 knockdown cells (counter line) | HT-1080 IDH1 knockdown viability, ATP luminescence, 48 h | 360,000 compounds, 2% hits | Potency, µM (titrated, usually from 46.1 µM), inactives show at the highest dose activity, negative = toxicity, most hits filed as cytotoxic;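 also: 0% = DMSO wells and -100% = cell-free medium wells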
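Knockdown cells (IDH1KD HT-1080) received compounds 2 h after plating at 750 cells/well and were kept 48 h at 37 °C in 5% FBS RPMI. A CellTiter-Glo luminescence read gave % activity for curve fitting.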
KB-V1 MDR tox: KB-V1 MDR subline cytotoxicity; KB-V1 MDR cells viability, CellTiter-Glo, 72 h; Potency, µM (doses to about 46.1 µM), hits mostly cytotoxic; 400,000 compounds, 3.4% hits; also: % is scaled to controls: 0 for no effect and ±100 for the full control effect; nearly all actives have a fitted effect of over 60% in size
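Readout: CellTiter-Glo luminescence, 10 min after addition. Cells: KB-V1 MDR subline, 72 h at 37 degrees C with compound. Analysis: corrected, normalized data fitted to concentration-effect curves.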
MCF10A rerep: induces DNA re-replication in MCF 10a normal breast cells. 350,000 compounds, 2.9% hits. MCF 10A DNA re-replication, Hoechst nuclear intensity, 48 h. Potency, µM (titrated, usually from 46.1 µM), for inactives: at the top dose activity, positive = re-replication, hits mostly activators; also: % of control where 0% means no effect; nearly all actives have a fitted effect of over 50% in size
SW480 rerep: DNA re-replication induction in SW480 cells; SW480 DNA re-replication, Hoechst DNA content imaging, 48 h; Potency, µM (highest dose often 46.1 µM), for inactives: at the highest dose re-replication activation, most hits filed as activators; 340,000 compounds, 1.8% hits; also: % of control where 0% means no effect; nearly all actives have a fitted effect of over 55% in size
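Per well, 250 cells were exposed to pinned compound for 48 hr. Nuclear DNA was visualised with Hoechst (40 min, 37 C) and total object intensity recorded by fluorescence scanning.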
HT1080NT lethal: kills 2HG-producing HT-1080-NT fibrosarcoma cells | HT-1080-NT fibrosarcoma viability, CellTiter-Glo ATP luminescence, 48 h | Potency, µM (top dose mostly 46.1 µM), for inactives: top-dose activity, negative = less viability, actives largely listed as cytotoxic | 360,000 compounds, 1.6% hits;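 also: NT is the 2HG producing partner of a matched IDH1 knockdown line; 0% = DMSO-treated cells and -100% = media-only wells without cells; nearly all actives have a fitted effect of over 55% in size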
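A 48-hour cytotoxicity screen used HT-1080-NT cells plated 2 hours before compound delivery. ATP-based CellTiter-Glo luminescence measured viability, normalized to DMSO and no-cell controls.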
KB-3-1 tox: KB-3-1 parental cell cytotoxicity. KB-3-1 viability, CellTiter-Glo ATP luminescence, 72 h. Potency, µM (titrated, usually from 46.1 µM), most hits filed as cytotoxic. 400,000 compounds, 1.4% hits. AID 1347075; also: % is scaled to controls: 0 for no effect and ±100 for the full control effect; nearly all actives have a fitted effect of over 60% in size
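72 h, 37 °C compound treatment of KB-3-1 parental cells; CellTiter-Glo added, 10 min, luminescence read. Data corrected against DMSO-only plates and normalized before curve fitting.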
The depositor's hits bear a star; [ ] = dose if it differs, or a comment. Hits are enriched below; roughly 8% of the tested compounds scored in any of these assays. Calls follow the shape of the dose curve; as a rule, active = well fitted curve in the direction sought with a large enough effect; inconclusive = small, poorly fitted or top-dose-only effect, or another doubt; inactive = no such curve, though single readings can be large; an effect the other way counts as inactive or inconclusive. Potency is read from the fitted curve at half-maximal effect.

`C[C@]12c3[nH]c4cc(-c5ccco5)ccc4c3CCN1C(=O)[C@@H](CC(=O)NCC13CC4CC(CC(C4)C1)C3)C[C@@H]2C(=O)N1CCOCC1` gave HT1080 IDH1KD tx 18.4µM*, KB-V1 MDR tox 23.1µM*, MCF10A rerep inconclusive, SW480 rerep -2.8%, HT1080NT lethal inconclusive and KB-3-1 tox inconclusive.
Screening CCOC(=O)c1c(C)n(C)c2cc(OCCN(CC)CC)ccc12 returned HT1080 IDH1KD tx 3.1%[9.24 µM], KB-V1 MDR tox inconclusive, MCF10A rerep 28.3%, SW480 rerep -0.3%, HT1080NT lethal -24.0% and KB-3-1 tox inactive.
Cc1[nH]c2ccccc2c1N=Nc1ccccc1F was read as HT1080 IDH1KD tx inconclusive, KB-V1 MDR tox inconclusive, MCF10A rerep 4.9%, SW480 rerep -1.7%, HT1080NT lethal inconclusive and KB-3-1 tox inactive.
For COc1cc(C(=O)N2CCc3ccccc32)cc(OC)c1OC the results were HT1080 IDH1KD tx -5.5%, KB-V1 MDR tox inactive, MCF10A rerep 19.6%, SW480 rerep 23.0%, HT1080NT lethal -14.5% and KB-3-1 tox inactive.
Screening CCCCCn1c(SCC(=O)OCC)nc2cc(C(=O)N3CCC(C(N)=O)CC3)ccc2c1=O returned HT1080 IDH1KD tx 11.2%, KB-V1 MDR tox inactive, MCF10A rerep -0.3%, SW480 rerep -1.4%, HT1080NT lethal 8.5% and KB-3-1 tox inactive.
`O=C(c1cccc(S(=O)(=O)N2CCOCC2)c1)N1CCCCCC1` gave HT1080 IDH1KD tx 5.4%, KB-V1 MDR tox inconclusive, MCF10A rerep -2.7%, SW480 rerep -4.2%, HT1080NT lethal 18.0% and KB-3-1 tox inactive.
For Cc1cc(C)c2ccc(N)nc2c1O the results were HT1080 IDH1KD tx inconclusive, KB-V1 MDR tox inactive, MCF10A rerep inconclusive, SW480 rerep inconclusive, HT1080NT lethal 10.3µM* and KB-3-1 tox inconclusive.
Clc1ccc(SCCOCCN2CCc3ccccc3C2)cc1 was read as HT1080 IDH1KD tx inconclusive, KB-V1 MDR tox inactive, MCF10A rerep 9.4%, SW480 rerep 8.2%, HT1080NT lethal 23.1µM* and KB-3-1 tox inactive.
Screening COc1ccc2c(c1)CCc1c(C(=O)NCc3cccnc3)noc1-2 returned HT1080 IDH1KD tx -1.5%, KB-V1 MDR tox 8.2µM*, MCF10A rerep 3.2%, SW480 rerep -3.9%, HT1080NT lethal 13.4% and KB-3-1 tox inconclusive.
Screening COCCNC(=S)N/N=C(\C)c1ccc(OC)cc1 returned HT1080 IDH1KD tx 21.0%, KB-V1 MDR tox inactive, MCF10A rerep 3.9%, SW480 rerep -3.6%, HT1080NT lethal 19.2% and KB-3-1 tox inactive.
Screening O=C1CCN(Cc2ccccc2)C=C1C(=O)c1ccccc1 returned HT1080 IDH1KD tx 12.4%, KB-V1 MDR tox inconclusive, MCF10A rerep -6.9%, SW480 rerep -1.4%, HT1080NT lethal 14.0% and KB-3-1 tox inactive.
`COc1cc(C(=O)NCC(c2cccs2)N(C)C)cc(Cl)c1OC(C)C` (stereo unspecified) gave HT1080 IDH1KD tx -17.6%, KB-V1 MDR tox 7.31µM*, MCF10A rerep inconclusive, SW480 rerep inconclusive, HT1080NT lethal -7.1% and KB-3-1 tox inactive.
`Cn1c(N)cc(=O)n(Cc2ccccc2)c1=O` gave HT1080 IDH1KD tx 9.4%, KB-V1 MDR tox inactive, MCF10A rerep -11.5%, SW480 rerep -6.4%[9.22 µM], HT1080NT lethal 5.0% and KB-3-1 tox inactive.
`Cc1[nH]c2ccccc2c1C1=NNC(=Nc2ccc(F)cc2)SC1` gave HT1080 IDH1KD tx -23.7%, KB-V1 MDR tox inactive, MCF10A rerep 20.6µM*, SW480 rerep inconclusive, HT1080NT lethal -26.4% and KB-3-1 tox inconclusive.
For O=C(CN1CCN(S(=O)(=O)c2ccc(F)cc2)CC1)Nc1ccc2c(c1)OCCO2 the results were HT1080 IDH1KD tx -0.8%, KB-V1 MDR tox inconclusive, MCF10A rerep -1.2%, SW480 rerep -3.3%, HT1080NT lethal -12.2% and KB-3-1 tox inactive.
For COc1cc(OC)c(NC(=O)CCCNC(=O)Cn2cnc3sc(C)c(C)c3c2=O)cc1Cl the results were HT1080 IDH1KD tx -18.7%, KB-V1 MDR tox inactive, MCF10A rerep -12.3%, SW480 rerep -5.2%, HT1080NT lethal -3.5% and KB-3-1 tox inactive.
Screening CCOC(=O)C1CCCN(CCC(=O)Nc2c(C(=O)OC)[nH]c3cc(OC)ccc23)C1 (stereo unspecified) returned HT1080 IDH1KD tx 1.8%, KB-V1 MDR tox inactive, MCF10A rerep 6.4%, SW480 rerep 0.4%, HT1080NT lethal 6.4% and KB-3-1 tox inactive.
Screening Cc1nnc(C)n1/N=C/c1c(O)ccc2ccccc12 returned HT1080 IDH1KD tx 1.3%, KB-V1 MDR tox inconclusive, MCF10A rerep -0.5%, SW480 rerep -1.9%, HT1080NT lethal -7.7% and KB-3-1 tox inactive.
For CCOC(=O)C1C(=O)NC(SC)=C(C#N)C1c1ccccc1F (stereo unspecified) the results were HT1080 IDH1KD tx 0.6%, KB-V1 MDR tox 14.6µM*, MCF10A rerep -2.3%, SW480 rerep -6.3%, HT1080NT lethal 7.6% and KB-3-1 tox inactive.
`O=C1CN2Cc3c(ccc(Cl)c3Cl)N=C2N1` gave HT1080 IDH1KD tx 1.5%, KB-V1 MDR tox 0.164µM*, MCF10A rerep 7.3%, SW480 rerep inconclusive, HT1080NT lethal -3.9% and KB-3-1 tox inactive.
For CCCN(CCC)C(=O)c1ccccc1C(=O)N(CCC)CCC the results were HT1080 IDH1KD tx 0.0%, KB-V1 MDR tox 8.2µM*, MCF10A rerep -0.7%, SW480 rerep -4.7%, HT1080NT lethal -3.2% and KB-3-1 tox inactive.
Screening CC(C)(C)OC(=O)N1CCCN(C(c2ccnc3ccccc23)c2nnnn2-c2ccc3c(c2)OCCO3)CC1 (stereo unspecified) returned HT1080 IDH1KD tx inconclusive, KB-V1 MDR tox inactive, HT1080NT lethal 23.1µM* and KB-3-1 tox inconclusive.
For COc1ccc(Nc2nc(N)c([N+](=O)[O-])c(NCCO)n2)cc1 the results were HT1080 IDH1KD tx -13.8%, KB-V1 MDR tox inactive, MCF10A rerep 11.6%, SW480 rerep -2.1%, HT1080NT lethal 5.3% and KB-3-1 tox inconclusive.
Screening O=[N+]([O-])c1cccc(SSc2cccc([N+](=O)[O-])c2)c1 returned HT1080 IDH1KD tx 18.4µM*, KB-V1 MDR tox inactive, MCF10A rerep inconclusive, SW480 rerep 18.4µM*, HT1080NT lethal 18.4µM* and KB-3-1 tox inactive.
For C[C@@]12C(=O)Nc3ccccc3C(=O)N1[C@H]1c3cc(Br)ccc3OC[C@@H]1[C@@H]2c1ccccc1 the results were HT1080 IDH1KD tx 5.8µM*, KB-V1 MDR tox inactive, MCF10A rerep 3.26µM*, SW480 rerep inconclusive, HT1080NT lethal inconclusive and KB-3-1 tox inconclusive.
